A selection: hits, their analogues and other compounds. The true share with any hit is near 9.2%.
FLuc counter: inhibits or activates purified firefly luciferase, miR-21 counter-screen. P08659. purified FLuc, Km substrates, luminescence inhibition. Potency, µM (doses to about 57.5 µM), usual class: inhibitors. 360,000 compounds, 6.9% hits. AID 588342; note: nearly all actives have a fitted effect of over 55% in size
Target sequence (P08659 whole entry, looked up): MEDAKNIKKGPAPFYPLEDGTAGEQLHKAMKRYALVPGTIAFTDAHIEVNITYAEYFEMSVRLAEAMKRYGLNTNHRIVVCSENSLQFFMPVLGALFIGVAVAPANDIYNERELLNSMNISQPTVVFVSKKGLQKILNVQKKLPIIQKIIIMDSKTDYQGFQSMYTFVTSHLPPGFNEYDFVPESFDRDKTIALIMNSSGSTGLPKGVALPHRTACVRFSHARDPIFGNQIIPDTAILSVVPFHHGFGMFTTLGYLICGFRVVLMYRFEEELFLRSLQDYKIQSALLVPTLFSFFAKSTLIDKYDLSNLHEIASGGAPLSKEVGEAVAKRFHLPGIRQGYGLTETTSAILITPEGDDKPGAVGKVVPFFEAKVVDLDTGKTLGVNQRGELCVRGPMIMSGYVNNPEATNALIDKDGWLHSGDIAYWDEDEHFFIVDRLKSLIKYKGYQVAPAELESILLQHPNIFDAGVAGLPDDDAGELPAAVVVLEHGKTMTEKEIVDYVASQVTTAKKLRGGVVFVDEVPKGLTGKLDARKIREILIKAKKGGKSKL
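Biochemical qHTS of compounds, final roughly 60 µM downward over six points, against 10 nM purified firefly luciferase using Km concentrations of substrates (10 uM D-luciferin, 10 uM ATP) in Tris acetate pH 7.5 buffer; luminescence output.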
Rab9 promoter act: Rab9 promoter activation; Huh7 Rab9 promoter-luciferase reporter, luminescence, 24 h; Potency, µM (titrated, usually from 9.22 µM), actives largely listed as activators; 320,000 compounds, 2.8% hits; AID 485297; note: nearly all actives have a fitted effect of over 60% in size
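Promoter activation is measured as luciferase luminescence in Huh7 cells stably transfected with a Rab9 promoter–luciferase construct, following 24 h compound exposure at 37 °C and 10 min reagent incubation at ambient temperature.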
SMN2 splice up: increases expression of the SMN2 splice variant; Potency, µM (titrated, usually from 46.1 µM), usual class: activators; AID 1458; 210,000 compounds, 2.8% hits; HEK293 SMN2-luciferase splicing reporter, luminescence, 30-36 h; note: nearly all actives have a fitted effect of over 55% in size
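HEK293 cells carry an SMN2 minigene-luciferase reporter in which exon 7 inclusion puts luciferase in frame. Cells were seeded at 2000 cells/well, attached for 10-12 hours, then exposed to compounds for 30-36 hours at 37C before ONE-Glo luminescence.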
ELG1 genotox: inducers of genotoxicity in HEK293T ELG1-luciferase cells; HEK293T ELG1-luciferase reporter, luminescence, 16 h; Potency, µM (top dose mostly 46 µM), hits mostly activators; 330,000 compounds, 1.3% hits; AID 504466; note: nearly all actives have a fitted effect of over 60% in size
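DMSO vehicle served as control against compound-treated ELG1-luciferase HEK293T cells; exposure lasted 16 hr at 37 °C and 5% CO2, followed by ONE-Glo luminescence detection after 30 min.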
NPC1 promoter act: NPC1 promoter activation; Huh7 NPC1 promoter luciferase reporter, 24 h; Potency, µM (doses to about 9.22 µM), most hits filed as activators; 320,000 compounds, 2.4% hits; AID 485313; note: nearly all actives have a fitted effect of over 60% in size
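Stable NPC1-promoter luciferase Huh7 line; cpd (DMSO) 24 h, 37 °C, 5% CO2; Amplite luciferase reagent 10 min RT; luminescence readout. qHTS format.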
ELG1 repair inh: blocks ELG1-dependent DNA repair in HEK293T cells; HEK293T ELG1-luciferase reporter, luminescence, 16 h; DNA damage induced by 5-fluorouridine; Potency, µM (titrated, usually from 46.1 µM), hits mostly inhibitors; 330,000 compounds, 2.3% hits; AID 504467; note: nearly all actives have a fitted effect of over 55% in size
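Overnight (16 hr) co-exposure of 2,000 cells/well to 5-fluorouridine and compound at 37 °C preceded detection. Luciferase was quantified via ONE-Glo luminescence; loss of signal denotes inhibition.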
Numbers stand for hits; 0 = inactive; ? = inconclusive; - = no result shown; [ ] = remark or other dose. Calls come from the whole dose curve; as a rule, active = well fitted curve in the direction sought with a large enough effect; inconclusive = small, poorly fitted or top-dose-only effect, or another doubt; inactive = no such curve, though single readings can be large; an effect the other way counts as inactive or inconclusive.

SMILES | FLuc counter | Rab9 promoter act | SMN2 splice up | ELG1 genotox | NPC1 promoter act | ELG1 repair inh
O=C(CSc1ccc(-c2ccc(F)cc2)nn1)N1CCOCC1 | 0 | 0 | 0 | ? | 0 | 0
Cc1cccc(CSCc2ccc(C(=O)NCC3CCCO3)o2)c1 (stereo not drawn) | 0 | 0 | 0 | 0 | 0 | 0
CCN(c1ccccc1)S(=O)(=O)c1nnc(NC(=O)C(C)C)s1 | 0 | 0 | - | 0 | 0 | 0
COc1ccc(-c2cn3nc(N4CCCC(C(=O)Nc5cccc(Cl)c5C)C4)sc3n2)cc1 (stereo not drawn) | 0 | - | - | - | - | -
CN1CCN(C(CNC(=O)C(=O)NC2CCCCC2)c2ccc(F)cc2)CC1 (stereo not drawn) | 0 | 0 | - | 0 | 0 | 0
COc1ccc2cc(C(=O)NCc3ccccc3)c(=Nc3ccc(C(=O)O)cc3)oc2c1 | 0 | 0 | 0 | 0 | 0 | ?
C[C@H](O)[C@@H]1C(=O)N2C(C(=O)O)=C(SCCN=CN)C[C@@H]12 | - | - | 0 | - | - | -
Cc1ccc2cc(CN(Cc3ccco3)C(=S)NCC3CCCO3)c(=O)[nH]c2c1C (stereo not drawn) | 0 | 0 | 0 | 0 | 0 | 10.3µM
CN(C)c1ccc(CN(C(=O)c2cc3ccccc3oc2=O)C2CCS(=O)(=O)C2)cc1 (stereo not drawn) | 12µM | ? | - | ? | 2.8µM | ?
CCOC(=O)c1ccc2nc(Nc3nc4ccc(F)cc4s3)sc2c1 | ? | 0 | 0 | 0 | 0 | ?
O=C(Cc1cccs1)Nc1ccccc1C(=O)O | 15µM | ? | 10µM | ? | 0 | ?
O=C(NNS(=O)(=O)c1ccc2ccccc2c1)c1cccs1 | 0 | 0 | 0 | 0 | 0 | 0
COc1ccc(-c2cc(=O)c3c(O)c(OC)c(O)cc3o2)cc1 | 0.269µM | 3.55µM | - | 1.83µM | 3.16µM | ?
O=C(N/N=C/c1ccc(O)cc1)c1cc(C2CC2)[nH]n1 | 0 | 0 | - | 0 | 0 | 0
c1ccc(CCNc2ccccc2)cc1 | ? | 0 | - | 0 | 0 | 0
COC(=O)C1=C(C(=O)OC)[C@@H]2N(C)c3ccc(OC)cc3[C@@]23C[C@@H](C(=O)OC)N(C(C)=O)C3=N1 | - | - | 0[9.22 µM] | - | - | -
CCOc1ncccc1C(=O)NCCCSc1ccccc1 | 0 | 0 | - | 0 | 0 | 0
COc1ccc2c(c1)O[C@@H](c1ccc3c(c1)OCO3)[C@H](O)C2=O | - | - | 20µM | - | - | -
O=C(Nc1cccc(-c2cn3cccnc3n2)c1)c1ccc2c(c1)OCO2 | 12µM | 0 | 0 | 0 | 0 | ?
COc1cccc(C(=O)Nc2ccc(NC(=O)C3CC3)nc2)c1 | 0 | 0 | - | 0 | 0 | 0
Nc1nc2nn(-c3ccccc3)nc2c(=O)[nH]1 | 4.8µM | 2.8µM | - | ? | 2µM | ?
Cn1c2ccccc2c(=O)c2ccc(-c3ccc4c(c3)OCO4)cc21 | 3.01µM | 1.12µM | - | ? | 1.26µM | ?
CC(=O)N(C1=C(N2CCOCC2)C(=O)c2ccccc2C1=O)c1ccc(C(=O)O)cc1 | 0 | 0 | - | 0 | 0 | 23µM
C(=N\n1cnnc1)/c1ccc2ncccc2c1 | 0 | 0 | 0 | 0 | 0 | 0
COc1cccc2c(Cl)c(CCCl)c(C)nc12 | 21µM | 0 | 0 | 0 | 0 | 0
SMILES | FLuc counter | Rab9 promoter act | SMN2 splice up | ELG1 genotox | NPC1 promoter act | ELG1 repair inh
O=C(O)Cc1sc(Nc2ccccc2Cl)nc1-c1ccccc1 | 3.38µM | - | 0 | - | - | -
CCCCCCC1CCC(C(=O)N2CCOCC2)CC1 (stereo not drawn) | 0 | 0 | 0 | 0 | 0 | 0
CC(C)c1cc(C(=O)NC2CCCCC2)no1 | 17µM | ? | 11µM | ? | ? | ?
CCOC(=O)N1C(=O)C2(CCCCC2)N(c2ccccc2Cl)C1=S | 0 | 0 | 0 | 0 | 0 | ?
CCOC(=O)c1csc(NC(=O)CN2CCOCC2)n1 | 0 | 0 | - | 0 | 0 | ?
O=C(NCCOc1ccccc1Cl)c1cc(F)c(F)cc1Cl | 5.4µM | 2.2µM | - | ? | 2.8µM | ?
Cc1ncoc1C(=O)Nc1ncc([N+](=O)[O-])s1 | 6.7µM | 0.32µM | 4.5µM | ? | 0.71µM | ?
Cc1cccc(C(=O)Nc2nc3ccc(S(C)(=O)=O)cc3s2)c1 | 2.1µM | ? | - | ? | 2.2µM | ?
Cc1ccccc1NC(=O)CC(=O)c1ccccc1 | ? | ? | - | 0 | 0 | ?
CN(C(=O)CCc1nnc(-c2ccc(-c3ccccc3)cc2)o1)C1CCOCC1 | 17µM | 0 | - | 0 | 0 | ?
CCOc1ccc(-c2ccc(SCC(=O)NCC3CCCO3)nn2)cc1 (stereo not drawn) | 5.4µM | 3.2µM | 16µM | 0 | ? | ?
OC(Cc1nc2ccccc2[nH]1)c1ccccc1Cl (stereo not drawn) | 23.9µM | 0 | 0 | 0 | 0 | ?
NS(=O)(=O)c1ccc(N/C=C\C(=O)c2ccc(F)cc2)cc1 | 15µM | 3.5µM | 13µM | ? | 4µM | ?
Fc1ccccc1-c1nc(NCc2ccco2)c2ccccc2n1 | 0 | 0 | 0 | 0 | 0 | ?
COc1ccc2nc(N3CCCCC3)c(/C=C3\SC(=S)NC3=O)cc2c1 | 17µM | 0 | - | 0 | 0 | 0
O=C(O)c1cccc(Nc2ncnc3c2cnn3-c2ccccc2)c1 | 2.1µM | 3.2µM | 13µM | ? | 1.3µM | ?
CC1CCCCC12NC(=O)N(CC(=O)c1ccc3c(c1)OCO3)C2=O (stereo not drawn) | 0 | 0 | - | 0 | 0 | 0
O=C(Sc1cccc2cccnc12)c1ccc(F)cc1 | 0 | 0 | 0 | ? | 0 | ?
CC1CN(c2nc3c(c(=O)n(Cc4ccc(Cl)c(Cl)c4)c(=O)n3C)n2C)CC(C)O1 (stereo not drawn) | 0 | 0 | 0 | 0 | 0 | ?
COc1ccccc1N1CCN(/N=C/c2cccc(O)c2)CC1 | 13µM | ? | 0 | ? | 0 | ?
CCc1ccccc1Nc1cc(C(=O)NCc2ccccn2)c2ccccc2n1 | 17µM | 0 | 0 | 0 | 0 | ?
CCOC(=O)CC(=O)CSc1nc(C)cc(C)c1C#N | 0 | 0 | 0 | 0 | 0 | 0
O=C(N/N=C/c1cc(Br)c(O)c(Br)c1)c1cc2c(ccc3ccccc32)o1 | 3µM | 0 | - | 0 | 0 | 0
COc1ccc(-c2c(C)nn3c(C(F)(F)F)cc(C)nc23)cc1OC | 0 | - | - | - | - | -
O=C(c1cccc(F)c1)N1CCC2(CC1)CN(c1ccc(-c3ccccc3)cc1)C2 | - | - | 0 | - | - | -
O=C(CSc1nc(-c2ccccc2)cs1)NCc1ccco1 | ? | 0 | 0 | 23µM | 0 | ?
COc1ccccc1C(=O)N/N=C/C(C)=C/c1ccccc1 | 9.53µM | 0 | - | 0 | ? | ?
O=C(Nc1ccc(NC(=O)C2CC2)cn1)c1ccccc1Cl | ? | 0 | 25µM | ? | 0 | ?
O=C(COC(=O)c1ccccn1)c1cccc(Br)c1 | 19µM | 0 | - | 0 | ? | 0

Compound activity from PubChem.
